Only some compounds are listed: those with a hit (about 2.2% of all), similar ones and a draw of the others.
APP 5UTR inh: APP translation inhibition | 190,000 compounds, 0.82% hits | AID 1285 | SH-SY5Y APP 5'UTR-luciferase reporter, luminescence | inhibition, % at 2 µM;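 active = inhibition above a set limit, derived from the sample mean plus 3 SD, cut at about 45% in these data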
Ba/F3 V617F tox: loss of viability in JAK2V617F-driven Ba/F3 cells | Ba/F3 EpoR-JAK2V617F viability, ATP luminescence | inhibition, % at 5.6 µM | 220,000 compounds, 1.1% hits | AID 1446;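 active = inhibition above the campaign mean plus 3 SD over all tested compounds, cut at about 24% in these data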;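 also: cytokine-independent growth of Ba/F3 cells driven by EpoR plus mutant JAK2; 0% = DMSO-treated cells and 100% = JAK inhibitor I control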
KLF5 inhibitor: suppresses KLF5 promoter-driven expression | DLD-1 KLF5 promoter-luciferase reporter, luminescence | inhibition, % at 5 µM | 290,000 compounds, 0.23% hits;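 active = inhibition above a per-plate limit of that plate's mean compound inhibition plus 3 SD, cut at about 60% in these data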;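 also: 0% = DMSO wells and 100% = LY294002 at 200 µM; higher means less KLF5 promoter-driven luciferase light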
IEC-6 cytotox: IEC-6 cytotoxicity, counter-screen for KLF5 inhibitors; luminescence viability; 290,000 compounds, 0.78% hits; inhibition, % at 5 µM; in the data active = inhibition above about 22%;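 also: 0% = plate median of test compound wells and 100% = cytotoxic reference compound wells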
aSyn 5UTR inh: 5' untranslated region of α-synuclein, MLPCN primary screen | alpha-synuclein 5'UTR reporter, inhibitor activity | inhibition, % (tested at 7.5 µM) | 300,000 compounds, 0.82% hits | AID 1813; in the data active = inhibition above about 60%;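 also: H4 neuroglioblastoma cells stably carrying SNCA 5'UTR luciferase fusion; 0% = DMSO wells and 100% = positive control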
BaF3 tox: reduces parental Ba/F3 cell viability, JAK2V617F counter-screen; CellTiter-Glo ATP luminescence; inhibition, % at 5.6 µM; 220,000 compounds, 1.1% hits; AID 1486;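 active = inhibition above a per-campaign cutoff, the mean inhibition of all tested compounds plus 3 SD, cut at about 27% in these data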;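 also: 0% = DMSO wells and 100% = JAK Inhibitor I control wells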
Numbers without * were called inactive; . = no result shown; ! = repeats disagree.

SMILES	APP 5UTR inh	Ba/F3 V617F tox	KLF5 inhibitor	IEC-6 cytotox	aSyn 5UTR inh	BaF3 tox
O=C(CCCc1nc(-c2ccccc2Cl)no1)NC1CCCC1	.	.	47.0	-6.5	98.8*	.
CC12Cc3ccc4ccccc4c3C=C1C[N+](C)(C)C2 (stereo unspecified)	-3.0	26.8*	-12.0	2.9	-5.2	39.8*
O=C(N/N=C/c1ccccc1O)C1CC(=O)N(c2ccc(Cl)cc2)C1 (stereo unspecified)	.	.	59.1	12.6	83.3*	.
O=C(Oc1ccc(NC2=C(Cl)C(=O)c3ccccc3C2=O)cc1)c1ccc([N+](=O)[O-])cc1	40.6	1.8	-50.2	-3.8	-109.5	6.2
C#CCOCCOCCOCCNc1nc(N2CCN(C(=O)[C@H]([C@@H](C)O)n3cc(CCCCN)nn3)CC2)nc(N2CCN(C(=O)[C@H](Cc3ccc(O)cc3)n3cc(CCO)nn3)CC2)n1	9.2	-3.6	-2.1	-0.3	-19.0	62.9*
C/C(=N\NC(=O)CSCc1ccccc1Cl)c1cc(O)ccc1O	54.1*	16.1	-3.2	-1.7	61.8*	-3.2
Cc1ccc(S(=O)(=O)Nc2ccc(Br)cc2C(NCC(=O)O)c2ccccc2)cc1 (stereo unspecified)	-10.6	-0.5	30.9	3.6	29.8	-0.8
CN1/C(=C\C=N\NC(=O)c2ccccc2Br)C(C)(C)c2ccccc21	3.7	54.2*	-17.4	5.6	8.6	61.8*
COc1ccc(C(=O)Nc2ccc3[nH]ccc3c2)cc1	.	.	.	.	66.4*	.
CCN1/C(=C/c2ccc3ccccc3[n+]2CCCS(=O)(=O)[O-])C=Cc2cc(C)ccc21	.	.	-8.7	6.2	35.5	.
COc1cc([C@@H]2c3cc4c(cc3[C@@H](NC3CCN(Cc5ccccc5)CC3)[C@H]3COC(=O)[C@H]23)OCO4)cc(OC)c1O	.	.	.	.	103.2*	.
COc1ccc(OC)c(Nc2nc(N)c([N+](=O)[O-])c(NC3CCCCC3)n2)c1	.	.	-5.8	-1.4	26.9	.
O=C(CCC(=O)NNC(=O)c1ccccc1[N+](=O)[O-])NCc1ccccc1	-6.0	4.0	-18.1	5.1	-11.3	10.7
Cc1cc2c(cc1C)C(c1cc(Br)ccc1F)CC(=O)N2 (stereo unspecified)	21.3	0.8	-38.0	12.8	64.9*	6.3
Cc1cc2sc3ccc(C#CC4(O)CCCCC4)cc3c(=O)c2cc1C	.	.	.	.	102.2*	.
Cc1ccc(C)c(NC(=S)N=Nc2c(O)n(C)c3ccc(S(=O)(=O)N4CCOCC4)cc23)c1	24.9	-2.9	-17.3	-12.5	77.8*	3.7
COC(=O)C1=C(C)C(c2ccc(OC)cc2OC)NC(=O)N1 (stereo unspecified)	6.1	4.4	-20.5	4.0	-8.3	6.9
Cc1cc(C)c2nc(/N=C(\N)NC(=O)Nc3ccccc3)nc(C)c2c1	-6.0	68.9*	-15.4	0.1	-19.8	65.6*
Cc1ccc(CNC(=O)C2CCC(CNS(=O)(=O)c3cccs3)CC2)cc1 (stereo unspecified)	.	.	6.0	-7.6	-10.7	.
C=C1/C(=C\C=C2/CCC[C@]3(C)[C@@H]([C@H](C)CCCC(C)(C)O)CC[C@@H]23)C[C@@H](O)C[C@@H]1O	.	44.9*	-34.8	1.7	-0.1	2.8
COc1ccc2nc(NC(=O)CSc3nc(C)cc(=O)[nH]3)sc2c1	60.1*	-0.8	-43.2	-11.1	-50.6	3.3
Cc1cc(C(=O)CSc2nc3ccccc3c(=O)n2C)c(C)n1CC1CCCO1 (stereo unspecified)	16.6	59.3*	19.1	9.3	-1.1	69.3*
CCOC(=O)N1CCN(C(=O)CSc2nc3c([nH]c4ccccc43)c(=O)n2CC)CC1	.	.	15.7	2.9	1.4	.
O=C(Nc1nc(-c2ccccc2)cs1)C1COc2ccccc2O1 (stereo unspecified)	3.1	1.2	4.0	2.0	-31.3	2.7
COc1ccc(C2c3ccc4ccccc4c3Oc3ncn(CCCN(C)C)c(=N)c32)cc1 (stereo unspecified)	.	.	-13.9	5.0	89.8*	.
SMILES	APP 5UTR inh	Ba/F3 V617F tox	KLF5 inhibitor	IEC-6 cytotox	aSyn 5UTR inh	BaF3 tox
COc1ccc(Cc2[nH]n3c(=O)cc(C)nc3c2-c2ccccc2)cc1	-12.6	-2.0	-10.2	-2.3	8.7	4.8
CN(C)c1ccc(/C=N/N2CCN(c3ccccn3)CC2)cc1	.	34.7*	-42.2	2.1	-125.8	56.5*
CCCS(=O)(=O)c1ncc(Cl)c(C(=O)Nc2ccc(S(=O)(=O)Nc3ncccn3)cc2)n1	.	.	-26.0	-4.8	16.1	.
Cn1c(-c2ccccc2)c(/C=N/NC(=O)c2cccnc2)c2ccccc21	-4.3	0.3	-44.6	9.3	-15.8	6.0
CCOc1cccc(/C=N/Nc2ccc(S(=O)(=O)N(CC)CC)cn2)c1O	82.9*	-2.6	17.7	3.9	88.2*	2.0
CC(=O)Nc1ccc(NC2=C(Cl)C(=O)c3ccccc3C2=O)cc1	89.0*	-2.6	11.5	2.7	-39.9	1.6
CCCCNCC1C(Oc2ccc(Cl)cc2)C(=O)N1c1ccccc1C (stereo unspecified)	25.3	-1.7	-37.5	-4.2	2.0	8.1
C=CCC(C#Cc1ccccc1)[N+](C)(C)CC=C (stereo unspecified)	10.0	40.6*	-20.4	-1.0	-6.8	50.0*
CN1CCN(C(=O)C23CC4CC(C2)CC(c2ccccc2)(C4)C3)CC1	5.0	3.3	-11.7	4.5	2.1	7.5
COc1ccc(CNc2ncc(-c3ccc(F)cc3)n2C)c2ccccc12	.	.	0.1	4.9	65.1*	.
O=C(COc1ccccc1-c1ccccc1)N/N=C/c1ccc2ccccc2c1	96.3*	-1.2	-11.3	-1.6	-59.2	4.1
Cc1nn(-c2ccccc2)c(Cl)c1/C=N/NC(=O)c1[nH]ncc1Br	.	.	15.7	10.2	-66.8	.
O=C(CCc1ccccc1)Nc1ccncc1	-20.2	-2.9	-15.4	-2.1	-11.3	-3.6
Nn1c(SCC(=O)N2CCOCC2)nnc1C1CC1	15.3	-0.2	-14.6	0.3	-20.4	4.1
C[C@H](NC(=O)N1CCn2c1nc1ccccc12)C(=O)N1CCCCC1	.	.	8.9	1.9	2.6	.
O=C(CNC(=O)c1ccco1)NCC(=O)OCC(=O)c1ccc(Cl)c([N+](=O)[O-])c1	.	.	13.3	4.7	20.6	.
O=C(CSc1cccc[n+]1[O-])Nc1ccc(N2CCOCC2)cc1	-21.3	3.5	-39.1	-1.2	-7.5	3.4
Cc1ccc(S(=O)(=O)ON2C(=O)c3ccccc3C2=O)c(C)c1	55.9*	-0.4	-12.6	-0.4	.	2.1
CCC(=O)Nc1ccc(C(=O)Cn2ncc(Cl)c(Cl)c2=O)cc1	.	77.5*	28.2	18.4	-52.7	44.6*
COc1ccc(C(=O)NC(=S)NNC(=O)c2cnccn2)cc1OC	20.2	-3.7	-13.2	-0.7	90.5*	6.2
Cc1nc2cc(N3CCN(C)CC3)c(NC(=O)Cc3ccccc3)cc2c(=O)n1Cc1ccccc1	-6.8	3.0	-2.2	0.3	-14.9	6.8
S=C(Nc1ccc(Cl)cc1)c1nc2ccccc2s1	-64.8	-2.4	-25.1	0.4	-126.7	-0.7
COc1ccc(NC(=O)N2CCCCCC2)cc1OC	.	.	-7.5	-7.4	-9.9	.
O=C(COC(=O)CNS(=O)(=O)c1ccc(Br)cc1Cl)NC1CCCC1	.	.	.	.	-0.7	.
COc1ccccc1OC(=O)Cc1cccc2ccccc12	.	.	-4.8	3.9	-1.3	.
COc1ccccc1-n1cc([C@@H]2C[C@H]3CN(c4ccccc4)C(=O)[C@]34CCCN24)cn1	94.8*	-1.1	-17.4	-1.8	-361.9	6.8
